According to PubChem BioAssay:
The other results are listed elsewhere or left out. A number with no mark means an inactive call. Active and inactive are the calls of the source.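 Rule for the calls: active = mean activation over triplicate wells above the hit cutoff derived from the earlier primary screen (cut at about 11% in these data); inactive = the rest.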

Each molecule was assayed on DAF-12 nuclear receptor (Heterodera glycines), GAL4-LBD fusion (assay: H. glycines DAF-12 receptor agonists, confirmation, cell-based, luminescence, HEK293, GAL4-LBD fusion (AID 743050;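 note: 0% = DMSO low control and 100% = 2 mM sodium butyrate high control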)). Details: HEK293 GAL4-hgDAF12 luciferase reporter, agonist mode; at 6.8 µM; hits give high values; percent of butyrate response.

| Structure (SMILES) | activation |
| --- | --- |
| CN(C)S(=O)(=O)c1ccc2oc(SCC(=O)Nc3ccccc3F)nc2c1 | 15.5% (active) |
| COC(=O)c1sc(NC(=O)c2ccc(OC)cc2OC)nc1C | 7.02% |
| COc1ccc(-c2cn3cccnc3n2)cc1 | 9.37% |
| CC(/C=N/NC(=O)c1cc(-c2ccc3ccccc3c2)n[nH]1)=C\c1ccco1 | 1.68% |
| O=C(Nc1cccc(O)c1)c1ccc(C(=O)c2ccccc2)o1 | 12.2% (active) |
| Cc1ccccc1Nc1nc(-c2cccnc2)cs1 | 16.4% (active) |
| Cc1cc(O)c(NC(=O)c2ccc(C)c([N+](=O)[O-])c2)cc1C | 10% |
| O=C(NNC(=O)c1ccc(Cl)cc1Cl)c1cccs1 | 9.02% |
| O=C(Nc1ccc(Cl)c(Cl)c1)c1ccccc1NC(=O)C1CC=CCC1C(=O)O (stereo not given) | 10.2% |
| C/C(=N\NC(=O)OC(C)(C)C)c1ccc[nH]1 | 13.8% (active) |
| COC(=O)N/N=C/c1cn(CCCOc2ccc(C)cc2)c2ccccc12 | 6.55% |
| O=C(Nn1c(SCc2ccc([N+](=O)[O-])cc2)nc2ccccc2c1=O)c1ccc(F)cc1 | 11% (active) |
| Clc1ccc2nc(CSc3ccccc3)cn2c1 | 13.2% (active) |
| O=C(NCCOc1ccccc1)c1ccccc1F | 12.7% (active) |
| COc1ccc(NC(=O)c2ccc(OC)cc2)cc1 | 15.9% (active) |
| Cc1cnc(NC(=O)c2ccccn2)s1 | 15.6% (active) |
| CC(C)C(=O)Nc1cccc(C(=O)Nc2ccc3c(c2)OCO3)c1 | 14.1% (active) |
| O=C(NCCc1ccc(F)cc1)c1ccc2nccnc2c1 | 17% (active) |
| O=C(NN=Cc1ccc2c(c1)CCC2)c1ccccc1O | 10.4% |
| COc1ccc(NC(=S)N2N=CCC2c2ccccc2)cc1 (stereo not given) | 13.8% (active) |

| Structure (SMILES) | activation |
| --- | --- |
| O=C(NC(=S)NC1CCCCC1)c1ccc(Cl)cc1 | 11.3% (active) |
| S=C(c1ccc(-c2ccccc2)o1)N1CCCCC1 | 16.1% (active) |
| COc1ccc(-c2cn3ccsc3n2)cc1 | 16.3% (active) |
| Cc1ccn(-c2cccc(-n3ccc(C)n3)n2)n1 | 15.2% (active) |
| O=C(Nc1ncccc1O)c1ccc(S(=O)(=O)N2CCCC2)cc1 | 14.2% (active) |
| CC1CCCN(c2ccc(C(=O)NCCc3ccccc3)cn2)C1 (stereo not given) | 14.6% (active) |
| Cc1ccc(NC(=O)c2sccc2C)cc1[N+](=O)[O-] | 11% (active) |
| COc1ccc(Nc2ccc3ccccc3c2)cc1 | 13% (active) |
| CC(=O)Nc1ccc(-c2nc3ccccc3o2)cc1 | 17% (active) |
| CC1C/C(=N/NC(=O)c2cccs2)CC(C)(C)C1 (stereo not given) | 4.24% |
| O=C(NC1CCCC1)c1cc(-c2ccccc2)on1 | 37.1% (active) |
| COc1ccc(C(=O)O/N=C(\N)c2ccccn2)cc1[N+](=O)[O-] | 15% (active) |
| Cc1ccsc1C(=O)N/N=C/c1ccc([N+](=O)[O-])cc1 | 15.8% (active) |
| c1ccc(CN=C2Nc3ccccc3CS2)nc1 | 12.9% (active) |
| CC(C)(C)c1ccc(/C=C/C(=O)Nc2ncccn2)cc1 | 14.8% (active) |
| O=C(Nc1ccccc1)c1ccc2c(c1)OCCCO2 | 19.7% (active) |
| O=C(NCCCN1CCOCC1)c1cc(-c2ccccc2F)no1 | 11.6% (active) |
| Cc1ccc(C(=O)NNc2ncnc3ccccc23)cc1 | 9.47% |
| CCCNC(=O)c1c(Cl)cnn1-c1ccc(C)cc1 | 9.95% |
| O=C(Nc1ccc(C2CC2(Cl)Cl)cc1)c1cccc([N+](=O)[O-])c1 (stereo not given) | 15.2% (active) |
